In ChEMBL document CHEMBL1961873, “Compounds: GSK PKIS; Assays: Nanosyn kinase panel” (2012) one finds inhibition data, which are given here for four compounds.

The target of experiment [1] is T1, Mitogen-activated protein kinase 12 (Homo sapiens) (UniProt P53778).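 Note: values are averaged p38gamma kinase inhibition readings, compounds tested at 1 µM.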
T1 sequence (whole entry): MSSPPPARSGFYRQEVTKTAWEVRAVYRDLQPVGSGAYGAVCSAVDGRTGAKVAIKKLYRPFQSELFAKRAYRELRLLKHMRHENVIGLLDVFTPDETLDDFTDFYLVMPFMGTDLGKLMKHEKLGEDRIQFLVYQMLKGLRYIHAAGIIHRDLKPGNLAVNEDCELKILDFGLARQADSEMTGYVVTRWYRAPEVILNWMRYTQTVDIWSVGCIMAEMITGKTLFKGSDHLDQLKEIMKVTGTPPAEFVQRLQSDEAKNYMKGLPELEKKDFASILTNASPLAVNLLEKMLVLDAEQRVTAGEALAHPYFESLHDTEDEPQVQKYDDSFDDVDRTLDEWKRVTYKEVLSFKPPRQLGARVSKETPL
The note with it: at 1 µM.

The target in experiment [2] is SRSF protein kinase 1 (Homo sapiens) (UniProt Q96SB4). The note with it: at 0.1 µM.
Experiment [3] has the same target. The note with it: at 1 µM.
Experiment [4] has as its target Phosphatidylinositol 4,5-bisphosphate 3-kinase catalytic subunit alpha isoform (Homo sapiens) (UniProt P42336). The note with it: at 0.1 µM.
Experiment [5] shares this target. The note with it: at 1 µM.
Experiment [6] has as its target Phosphatidylinositol 4-kinase beta (Homo sapiens) (UniProt Q9UBF8). The note with it: at 0.1 µM.
Experiment [7] shares this target. The note with it: at 1 µM.
For experiment [8], the target named is Sphingosine kinase 1 (Homo sapiens) (UniProt Q9NYA1). The conditions noted are these: at 0.1 µM.
For experiment [9] the target is unchanged. The conditions noted are these: at 1 µM.
Experiment [10] has as its target T2, Sphingosine kinase 2 (Homo sapiens) (UniProt Q9NRA0).
T2 sequence (whole entry): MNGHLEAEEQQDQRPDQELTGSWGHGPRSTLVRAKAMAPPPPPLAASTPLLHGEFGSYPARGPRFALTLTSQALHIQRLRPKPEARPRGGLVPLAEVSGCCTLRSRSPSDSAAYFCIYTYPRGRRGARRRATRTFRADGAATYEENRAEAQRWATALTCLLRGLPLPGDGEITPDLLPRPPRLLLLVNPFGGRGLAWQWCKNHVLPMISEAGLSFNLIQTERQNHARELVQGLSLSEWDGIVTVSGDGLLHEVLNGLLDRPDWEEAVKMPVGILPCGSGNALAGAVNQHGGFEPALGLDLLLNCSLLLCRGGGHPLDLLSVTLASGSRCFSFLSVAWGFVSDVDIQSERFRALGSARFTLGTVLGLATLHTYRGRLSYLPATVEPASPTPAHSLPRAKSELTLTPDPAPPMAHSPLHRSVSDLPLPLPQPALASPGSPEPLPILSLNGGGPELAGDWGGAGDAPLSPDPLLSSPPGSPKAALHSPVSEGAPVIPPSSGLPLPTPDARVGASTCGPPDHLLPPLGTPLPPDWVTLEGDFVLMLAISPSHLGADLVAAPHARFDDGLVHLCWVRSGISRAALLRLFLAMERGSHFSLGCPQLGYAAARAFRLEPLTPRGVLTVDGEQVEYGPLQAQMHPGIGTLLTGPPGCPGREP
The conditions noted are these: at 0.1 µM.

Experiment [11] concerns the target T2, Sphingosine kinase 2 (Homo sapiens). The note with it: at 1 µM.
In experiment [12] the target is Casein kinase II subunit alpha (Homo sapiens) (UniProt P68400). The conditions noted are these: at 0.1 µM.
Experiment [13] has the same target. The note with it: at 1 µM.
For experiment [14], the target named is T3, Inhibitor of nuclear factor kappa-B kinase subunit alpha (Homo sapiens) (UniProt O15111).
T3 sequence (whole entry): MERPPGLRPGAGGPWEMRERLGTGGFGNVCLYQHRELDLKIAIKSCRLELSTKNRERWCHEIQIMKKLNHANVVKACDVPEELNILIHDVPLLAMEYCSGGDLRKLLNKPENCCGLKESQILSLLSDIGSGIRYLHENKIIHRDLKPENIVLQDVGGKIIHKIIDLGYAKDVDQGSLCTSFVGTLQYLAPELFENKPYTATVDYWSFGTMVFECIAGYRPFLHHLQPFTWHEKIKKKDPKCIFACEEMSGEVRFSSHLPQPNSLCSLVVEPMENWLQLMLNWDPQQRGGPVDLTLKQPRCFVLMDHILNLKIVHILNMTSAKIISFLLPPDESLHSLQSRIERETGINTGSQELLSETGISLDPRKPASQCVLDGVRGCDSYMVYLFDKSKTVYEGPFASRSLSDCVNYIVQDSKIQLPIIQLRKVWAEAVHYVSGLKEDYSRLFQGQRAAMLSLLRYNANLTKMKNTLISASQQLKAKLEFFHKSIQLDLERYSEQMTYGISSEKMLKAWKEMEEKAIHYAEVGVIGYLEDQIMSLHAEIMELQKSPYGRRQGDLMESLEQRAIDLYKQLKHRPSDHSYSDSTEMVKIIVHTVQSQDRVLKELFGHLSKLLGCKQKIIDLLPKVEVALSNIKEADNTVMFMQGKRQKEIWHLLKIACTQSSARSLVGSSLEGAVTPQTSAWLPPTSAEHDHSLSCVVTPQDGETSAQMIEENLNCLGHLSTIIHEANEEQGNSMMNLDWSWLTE
The conditions noted are these: at 0.1 µM.

For experiment [15], the target named is T3, Inhibitor of nuclear factor kappa-B kinase subunit alpha (Homo sapiens). The note with it: at 1 µM.
Experiment [16] deals with T4, Inhibitor of nuclear factor kappa-B kinase subunit beta (Homo sapiens) (UniProt O14920).
T4 sequence (whole entry): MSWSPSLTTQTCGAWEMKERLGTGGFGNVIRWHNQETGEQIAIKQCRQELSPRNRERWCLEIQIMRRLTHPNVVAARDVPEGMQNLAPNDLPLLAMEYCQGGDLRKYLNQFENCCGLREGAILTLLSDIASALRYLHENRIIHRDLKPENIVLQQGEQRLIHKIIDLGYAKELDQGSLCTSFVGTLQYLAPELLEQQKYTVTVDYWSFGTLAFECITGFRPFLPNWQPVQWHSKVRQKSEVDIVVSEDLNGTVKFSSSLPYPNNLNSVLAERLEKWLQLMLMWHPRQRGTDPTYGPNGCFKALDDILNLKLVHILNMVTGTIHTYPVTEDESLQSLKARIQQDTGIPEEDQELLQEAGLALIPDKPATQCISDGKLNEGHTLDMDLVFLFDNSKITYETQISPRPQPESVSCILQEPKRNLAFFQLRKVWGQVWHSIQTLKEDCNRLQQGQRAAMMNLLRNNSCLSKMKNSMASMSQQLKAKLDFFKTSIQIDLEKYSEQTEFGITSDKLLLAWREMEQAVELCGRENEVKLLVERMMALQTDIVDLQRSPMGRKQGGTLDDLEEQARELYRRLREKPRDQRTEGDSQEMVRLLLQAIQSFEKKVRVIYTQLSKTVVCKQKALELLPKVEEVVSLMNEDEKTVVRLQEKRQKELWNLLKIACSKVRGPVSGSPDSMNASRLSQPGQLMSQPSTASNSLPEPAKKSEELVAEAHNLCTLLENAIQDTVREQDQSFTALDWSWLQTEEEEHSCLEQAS
The conditions noted are these: at 0.1 µM.

The target of experiment [17] is T4, Inhibitor of nuclear factor kappa-B kinase subunit beta (Homo sapiens). The conditions noted are these: at 1 µM.
Experiment [18] addresses T5, Inhibitor of nuclear factor kappa-B kinase subunit epsilon (Homo sapiens) (UniProt Q14164).
T5 sequence (whole entry): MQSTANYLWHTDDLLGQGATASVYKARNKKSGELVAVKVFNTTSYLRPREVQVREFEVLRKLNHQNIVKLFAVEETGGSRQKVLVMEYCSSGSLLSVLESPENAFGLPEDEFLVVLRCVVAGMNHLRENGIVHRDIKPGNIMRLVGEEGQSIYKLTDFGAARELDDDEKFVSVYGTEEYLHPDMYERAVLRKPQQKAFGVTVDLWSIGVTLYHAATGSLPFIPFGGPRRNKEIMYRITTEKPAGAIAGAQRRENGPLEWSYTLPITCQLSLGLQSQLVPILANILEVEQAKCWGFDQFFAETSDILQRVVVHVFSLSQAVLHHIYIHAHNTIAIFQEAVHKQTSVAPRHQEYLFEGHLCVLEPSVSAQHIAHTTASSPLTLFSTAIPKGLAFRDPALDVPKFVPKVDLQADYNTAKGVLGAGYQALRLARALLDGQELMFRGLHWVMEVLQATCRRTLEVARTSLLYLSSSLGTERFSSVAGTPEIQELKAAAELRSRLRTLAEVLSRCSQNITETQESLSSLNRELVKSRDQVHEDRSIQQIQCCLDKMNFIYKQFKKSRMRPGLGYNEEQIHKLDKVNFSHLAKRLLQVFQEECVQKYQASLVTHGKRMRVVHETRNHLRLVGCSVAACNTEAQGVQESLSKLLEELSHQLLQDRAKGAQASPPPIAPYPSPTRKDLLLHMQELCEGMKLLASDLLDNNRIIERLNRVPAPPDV
The conditions noted are these: at 0.1 µM.

Experiment [19] concerns the target T6, Phosphatidylinositol 4,5-bisphosphate 3-kinase catalytic subunit delta isoform (Homo sapiens) (UniProt O00329).
T6 sequence (whole entry): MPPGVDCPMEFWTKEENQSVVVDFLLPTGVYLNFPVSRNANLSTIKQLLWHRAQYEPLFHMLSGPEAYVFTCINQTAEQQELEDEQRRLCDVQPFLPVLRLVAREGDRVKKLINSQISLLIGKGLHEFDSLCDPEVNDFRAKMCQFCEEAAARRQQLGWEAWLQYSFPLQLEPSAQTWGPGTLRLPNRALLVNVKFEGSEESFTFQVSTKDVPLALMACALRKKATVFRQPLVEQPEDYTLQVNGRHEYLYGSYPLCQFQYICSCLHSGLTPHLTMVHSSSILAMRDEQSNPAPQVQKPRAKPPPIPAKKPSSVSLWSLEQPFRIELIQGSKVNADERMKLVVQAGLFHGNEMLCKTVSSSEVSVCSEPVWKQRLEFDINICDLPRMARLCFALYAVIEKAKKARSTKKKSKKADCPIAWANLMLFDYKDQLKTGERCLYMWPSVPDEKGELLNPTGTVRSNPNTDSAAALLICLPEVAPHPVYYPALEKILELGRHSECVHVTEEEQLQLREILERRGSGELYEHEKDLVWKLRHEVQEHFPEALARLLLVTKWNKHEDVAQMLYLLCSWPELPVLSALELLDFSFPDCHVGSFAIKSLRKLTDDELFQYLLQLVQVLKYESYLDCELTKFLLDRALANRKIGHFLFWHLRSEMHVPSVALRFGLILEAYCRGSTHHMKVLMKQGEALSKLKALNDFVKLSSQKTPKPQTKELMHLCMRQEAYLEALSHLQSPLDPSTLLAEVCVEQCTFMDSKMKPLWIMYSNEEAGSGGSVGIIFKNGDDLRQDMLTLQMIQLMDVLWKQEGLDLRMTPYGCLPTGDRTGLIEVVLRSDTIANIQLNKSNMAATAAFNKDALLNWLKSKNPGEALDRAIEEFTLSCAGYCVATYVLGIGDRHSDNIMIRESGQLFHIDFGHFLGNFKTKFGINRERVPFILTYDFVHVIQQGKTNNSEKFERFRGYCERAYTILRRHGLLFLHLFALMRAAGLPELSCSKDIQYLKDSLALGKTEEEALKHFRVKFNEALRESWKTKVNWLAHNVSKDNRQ
The conditions noted are these: at 0.1 µM.

The target of experiment [20] is T6, Phosphatidylinositol 4,5-bisphosphate 3-kinase catalytic subunit delta isoform (Homo sapiens). The conditions noted are these: at 1 µM.

Chain of Sphingosine kinase 1 (Homo sapiens) (Q9NYA1 whole entry): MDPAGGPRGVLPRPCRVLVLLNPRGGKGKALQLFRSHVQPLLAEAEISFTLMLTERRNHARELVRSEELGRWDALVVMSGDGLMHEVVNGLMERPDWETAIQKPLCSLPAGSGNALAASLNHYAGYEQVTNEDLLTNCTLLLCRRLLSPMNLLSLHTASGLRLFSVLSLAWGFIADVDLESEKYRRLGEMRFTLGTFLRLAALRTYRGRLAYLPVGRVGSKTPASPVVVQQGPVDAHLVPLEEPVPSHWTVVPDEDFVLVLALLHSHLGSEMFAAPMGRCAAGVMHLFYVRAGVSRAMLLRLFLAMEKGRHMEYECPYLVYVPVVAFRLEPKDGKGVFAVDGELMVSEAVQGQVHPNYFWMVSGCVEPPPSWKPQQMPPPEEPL
Chain of Phosphatidylinositol 4,5-bisphosphate 3-kinase catalytic subunit alpha isoform (Homo sapiens) (P42336 whole entry, canonical isoform): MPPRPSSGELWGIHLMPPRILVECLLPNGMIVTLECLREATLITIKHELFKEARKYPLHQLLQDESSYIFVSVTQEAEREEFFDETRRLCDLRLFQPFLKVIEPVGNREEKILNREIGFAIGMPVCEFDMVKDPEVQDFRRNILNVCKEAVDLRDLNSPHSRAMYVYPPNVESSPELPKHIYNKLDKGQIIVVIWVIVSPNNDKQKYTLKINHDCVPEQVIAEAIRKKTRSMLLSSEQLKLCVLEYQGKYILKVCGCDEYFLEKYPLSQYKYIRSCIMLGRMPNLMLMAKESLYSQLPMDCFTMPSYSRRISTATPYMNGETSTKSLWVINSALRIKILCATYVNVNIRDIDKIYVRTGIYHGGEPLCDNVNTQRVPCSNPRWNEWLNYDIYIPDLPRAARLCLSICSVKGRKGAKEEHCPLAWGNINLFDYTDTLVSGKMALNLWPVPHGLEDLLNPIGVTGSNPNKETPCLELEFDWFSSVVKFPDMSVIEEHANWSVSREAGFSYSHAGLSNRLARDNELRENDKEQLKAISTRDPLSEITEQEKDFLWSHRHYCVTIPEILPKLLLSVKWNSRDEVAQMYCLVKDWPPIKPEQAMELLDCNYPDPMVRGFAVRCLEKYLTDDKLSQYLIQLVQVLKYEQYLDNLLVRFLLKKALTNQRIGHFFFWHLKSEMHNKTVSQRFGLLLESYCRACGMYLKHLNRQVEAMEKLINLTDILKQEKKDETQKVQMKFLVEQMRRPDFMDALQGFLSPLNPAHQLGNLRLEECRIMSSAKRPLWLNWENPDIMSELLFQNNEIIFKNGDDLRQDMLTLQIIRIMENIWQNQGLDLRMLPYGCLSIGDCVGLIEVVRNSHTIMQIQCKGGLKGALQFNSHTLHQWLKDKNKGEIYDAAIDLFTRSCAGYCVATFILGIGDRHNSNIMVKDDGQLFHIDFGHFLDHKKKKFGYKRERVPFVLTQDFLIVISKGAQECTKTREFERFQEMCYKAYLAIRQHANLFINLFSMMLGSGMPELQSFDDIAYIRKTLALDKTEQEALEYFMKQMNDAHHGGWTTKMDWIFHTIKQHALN
Chain of Phosphatidylinositol 4-kinase beta (Homo sapiens) (Q9UBF8 2-816 limits assumed): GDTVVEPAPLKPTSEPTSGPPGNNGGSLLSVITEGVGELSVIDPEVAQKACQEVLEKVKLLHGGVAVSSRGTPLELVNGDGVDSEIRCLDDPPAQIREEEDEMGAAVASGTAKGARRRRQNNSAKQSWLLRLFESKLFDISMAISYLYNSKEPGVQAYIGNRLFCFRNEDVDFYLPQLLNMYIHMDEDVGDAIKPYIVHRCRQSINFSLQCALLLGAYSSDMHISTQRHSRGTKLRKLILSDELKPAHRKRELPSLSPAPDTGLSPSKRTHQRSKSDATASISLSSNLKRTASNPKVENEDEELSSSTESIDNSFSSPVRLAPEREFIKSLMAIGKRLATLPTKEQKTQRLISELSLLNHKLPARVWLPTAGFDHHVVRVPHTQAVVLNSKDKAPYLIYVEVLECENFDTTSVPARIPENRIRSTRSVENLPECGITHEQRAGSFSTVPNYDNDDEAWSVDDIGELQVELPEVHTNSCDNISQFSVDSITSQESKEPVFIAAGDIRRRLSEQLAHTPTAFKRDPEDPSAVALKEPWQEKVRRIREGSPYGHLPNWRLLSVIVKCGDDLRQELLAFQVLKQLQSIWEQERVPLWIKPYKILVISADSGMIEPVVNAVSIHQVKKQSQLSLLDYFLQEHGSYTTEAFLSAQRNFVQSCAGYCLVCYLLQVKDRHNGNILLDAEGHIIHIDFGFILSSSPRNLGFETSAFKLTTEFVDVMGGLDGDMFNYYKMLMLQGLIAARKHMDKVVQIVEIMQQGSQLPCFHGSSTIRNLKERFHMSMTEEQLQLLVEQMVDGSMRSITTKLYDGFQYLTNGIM
Chain of SRSF protein kinase 1 (Homo sapiens) (Q96SB4 whole entry): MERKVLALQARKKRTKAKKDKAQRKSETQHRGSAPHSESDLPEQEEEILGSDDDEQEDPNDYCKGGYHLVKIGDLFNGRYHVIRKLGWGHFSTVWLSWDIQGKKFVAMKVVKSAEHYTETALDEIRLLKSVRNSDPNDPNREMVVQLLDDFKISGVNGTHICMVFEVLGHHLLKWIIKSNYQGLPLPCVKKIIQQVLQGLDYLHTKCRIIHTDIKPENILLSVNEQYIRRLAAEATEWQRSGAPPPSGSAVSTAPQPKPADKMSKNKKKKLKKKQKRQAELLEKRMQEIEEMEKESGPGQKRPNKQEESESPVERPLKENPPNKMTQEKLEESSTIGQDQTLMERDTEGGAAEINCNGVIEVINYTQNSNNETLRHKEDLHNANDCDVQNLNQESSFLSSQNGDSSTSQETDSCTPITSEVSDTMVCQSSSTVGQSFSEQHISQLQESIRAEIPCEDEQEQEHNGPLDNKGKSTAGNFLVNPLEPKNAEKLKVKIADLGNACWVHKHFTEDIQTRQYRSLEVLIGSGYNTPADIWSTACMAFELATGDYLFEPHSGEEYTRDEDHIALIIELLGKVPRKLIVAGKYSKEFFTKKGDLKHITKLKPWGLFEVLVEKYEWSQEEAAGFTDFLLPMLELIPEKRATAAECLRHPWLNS
Chain of Casein kinase II subunit alpha (Homo sapiens) (P68400 whole entry, looked up): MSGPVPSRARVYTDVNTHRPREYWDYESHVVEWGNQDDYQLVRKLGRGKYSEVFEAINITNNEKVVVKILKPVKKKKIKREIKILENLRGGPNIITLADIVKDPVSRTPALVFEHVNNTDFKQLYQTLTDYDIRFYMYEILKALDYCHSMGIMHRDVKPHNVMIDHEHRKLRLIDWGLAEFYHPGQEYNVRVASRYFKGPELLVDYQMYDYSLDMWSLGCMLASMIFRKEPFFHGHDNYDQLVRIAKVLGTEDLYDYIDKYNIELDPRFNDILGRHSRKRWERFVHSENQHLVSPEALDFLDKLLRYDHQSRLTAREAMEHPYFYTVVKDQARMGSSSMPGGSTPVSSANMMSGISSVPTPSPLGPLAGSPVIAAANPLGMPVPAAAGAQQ

Take `Nc1nc(-c2ccc3c(c2)C(=Cc2cc(Br)c(O)c(Br)c2)C(=O)N3)cs1`: the inhibition (in general, the relative decrease from the control value, in per cent) in experiment [1] was -1.45%; in experiment [2], 1.08%; in [3], 1.39%; in [4] it was 0.41%; in experiment [5], 24.5%; in experiment [6], 36.1%. Also, the inhibition is 71.6% in experiment [7]; 2.04% in experiment [8]; -0.49% in [9]; -0.01% in experiment [10]; 0.02% in experiment [11]; 2.7% in experiment [12]. Moreover, the inhibition in experiment [13] is 24.1%; in experiment [14], 9.67%; in experiment [15], 2.3%; in experiment [16], 0.26%; in [17], 0.06%; in experiment [18], -3%.
Turning to `CCc1cccc(NC(=O)Nc2ccc(Oc3ccc4nc(NC(=O)OC)[nH]c4c3)cc2)c1`, the inhibition worked out at 1.54% in [1]; 0.34% in experiment [2]; 1.37% in experiment [3]; 0.8% in experiment [4]; 2.44% in experiment [5]; 0.28% in experiment [19]. The inhibition in experiment [20] is 3.23%; in experiment [6], 5.24%; in experiment [7], -4.52%; in [9], -3.46%; in experiment [10] it was -1.39%; in [11] it was -2.51%. For the same compound, the inhibition in experiment [12] was 1.32%; in [13], 4.86%; in [14], 4.74%; in experiment [15], -0.97%; in experiment [16] it was 3.09%; in experiment [17], 2.83%. For the same compound, the inhibition in [18] came to 2.77%.
Turning to `CC1=C(C(=O)Nc2ccc3[nH]ncc3c2)C(c2ccc3ccccc3c2)CC(=O)N1` (stereo unspecified), the inhibition in experiment [1] is 1.97%; in experiment [2], -1.36%; in [3], 0.02%; in experiment [4] it was 5.28%; in [5] it was 5.6%; in experiment [19], 4.38%. Further, the inhibition in experiment [20] is 4.97%; in [6] it was -1.78%; in experiment [7], 0.34%; in experiment [8], 1.83%; in [9], 0%; in [10], 0.52%. Further, the inhibition in experiment [11] is 0.65%; in experiment [12], 3.48%; in experiment [13], 6.51%; in experiment [14], -1.96%; in experiment [15] it was 1.55%; in [16], 1.45%. In addition, the values for the inhibition in [17] and in [18] were 0.58% and 3.14%, respectively.
Turning to `COc1ccc(-c2ccncc2)cc1C(N)=O`, the inhibition was 5.57% in experiment [1]; -3.43% in [2]; -2.49% in experiment [3]; 5.07% in experiment [4]; 4.31% in experiment [5]; 2.29% in experiment [19]. Also, the inhibition in experiment [20] was 3.83%; in experiment [6], -1.68%; in [7], 4.03%; in experiment [8] it was 1.01%; in experiment [9], -0.74%; in experiment [10], 0.88%. For the same compound, the inhibition in [11] was -0.67%; in [13], 4.44%; in [14], 2.55%; in experiment [15] it was 9.39%; in experiment [16] it was 4.74%; in [17] it was 7.06%. In addition, the inhibition in [18] is 5.87%.
